{"source": "paper PMC12136788", "binders": {"B1": {"name": "chr17:90989275:90989276:-_ENSMUSG00000024109_ENSMUST00000160844|mus_mus|motif|central (ssRNA)", "RNA": "GGGAGUUCUACAGUCCGACGAUCAGAUGUUGUCUUGAAUUGGAAAAAUAGAUGCAUAGAGGUGUAGGCUUGCAAUGUAGCGGAGGCAACAUAGCUCGAUUUGGUCUUGAAGGUGACAGGAUCUGCGAUGAUGUUCCUGAAUCCCAACAGAGGAUUGAGCAUCA"}, "B2": {"name": "chrX:103214973:103214974:+_ENSMUSG00000031231_ENSMUST00000033582|mus_hu|FALSE|FALSE (ssRNA)", "RNA": "GGGAGUUCUACAGUCCGACGAUCAACAAUACAGAAAGUGGCUCCACUAGCUAAUACAGCAUUACCGUAUUUGUCAUGAAAAUCAGGUGUACGUUUCUGGUGGCUCUGCCUUGCCAUUGUUUGCUGAAUGCUUCGAACUUGGAGCAACAGAGGAUUGAGCAUCA"}, "B3": {"name": "chr2:35989780:35989781:-_ENSMUSG00000026889_ENSMUST00000028251|mus_hu|FALSE|FALSE (ssRNA)", "RNA": "GGGAGUUCUACAGUCCGACGAUCGCAUUCUCCAGGGGAAGAGUUUUGGUUUCUGCUUCCAUCAAUGUCUAUGAAAUACUCGUGGCCUCGGCGUGGUGCUCUCAGCUCAUGCCCGGAAACCAGGUCCCGACGCCGCGGUCAGACCAACAGAGGAUUGAGCAUCA"}, "B4": {"name": "37444673_37445709_2339_CDS_ENSMUSG00000026113_ENSMUST00000027287|mouse|control|control (ssRNA)", "RNA": "GGGAGUUCUACAGUCCGACGAUCGUAGAGCUGCCGCAGGAAGCCACCGUCGUGCAGGCAGUUCCUCAGCUUGAUGAUAAAGCCACAGAUGAGGGCUGUCAGGGUUUGGCAGAAGACGACGUCACGGCGAUACUGCAGGCUGAGCAACAGAGGAUUGAGCAUCA"}, "B5": {"name": "chr14:46222469:46222470:-_ENSMUSG00000037697_ENSMUST00000051310|mus_hu|FALSE|FALSE (ssRNA)", "RNA": "GGGAGUUCUACAGUCCGACGAUCAUUCUCUGAAACUGAGGUAGGUUCUUUAGCUGGGUUGAGAAAGCUUGGCUUCAUAUGUUCAUAAGGUAAAGGAUUUGAAGUAUUGUACCAGUGGAUCUGGACAGGUGAAAUGUUGCUGUACAACAGAGGAUUGAGCAUCA"}, "B6": {"name": "chr5:106037793:106037794:+_ENSMUSG00000054720_ENSMUST00000067924|mus_mus|motif|central (ssRNA)", "RNA": "GGGAGUUCUACAGUCCGACGAUCUGUUGUCUUGUGUGGAAAAGGAAAAAAAAAUAAUAUAGGAAAGGCAUUAGGACGGCCGGAUUCUUUAUAUUGUAUUUGGUAGAAGCAUGUUUCAGUCAUACUCUGAUGAAAAAUAAGUUACAACAGAGGAUUGAGCAUCA"}, "B7": {"name": "57185256_57189016_303_CDS_ENSG00000146143_ENST00000607273|human|control|control (ssRNA)", "RNA": "GGGAGUUCUACAGUCCGACGAUCUUCAUCUUCUAAGUUUUCUCUGUAGGAAAACUUGAGCUUCCGAAGCUCACUCUCCAACUUACUCUGGUAUUGUUCAGUUCCUUUCACAUAGCUCACUCCAAGAUUUUCAACUGAUUUUAACAACAGAGGAUUGAGCAUCA"}, "B8": {"name": "chr21:32491406:32491407:-_ENSG00000156299_ENST00000286827|hu_hu|motif|central (ssRNA)", "RNA": "GGGAGUUCUACAGUCCGACGAUCCAUAGUAUUUUAAACCCUUCUUAGGAAGUGGACAUUGUGACAUGGGAAAAGAAAAAGCGGUAAACCUUUUUUUAAAAAAAAAAAAAAAAUUGAAAGUGCUAUAACUUGUUUUUCUUCUUACAACAGAGGAUUGAGCAUCA"}, "B9": {"name": "chrX:119742084:119742085:+_ENSG00000232119_ENST00000371317|hu_hu|FALSE|FALSE (ssRNA)", "RNA": "GGGAGUUCUACAGUCCGACGAUCAAAAGGAUAUUUGUGAAGUAAUCUUAGGGUUGGAUAAAAAGGCCCUUCUCUUUGUCUAAAAAAGAGUAAUUCUCCAUUUACUGUAAGGAUUUCUAUAUGUUCAUGGCAUCGGACUAUUUUCAACAGAGGAUUGAGCAUCA"}, "B10": {"name": "chr11:9308113:9308114:-_ENSG00000166471_ENST00000528080|hu_hu|motif|central (ssRNA)", "RNA": "GGGAGUUCUACAGUCCGACGAUCAUUAGGCAGAAAUGGUGUUAUUCUCAAAAAUAUAAUGUAGUUAAUGAGAUGUUCUCGGUGACGUUCAACCUGCUGUGACCAUUUUACUGCUUUCUCUGUUAGGUAUUUGUAUACAACUGGCAACAGAGGAUUGAGCAUCA"}, "B11": {"name": "chr5:106037793:106037794:+_ENSMUSG00000054720_ENSMUST00000067924|mus_hu|motif|central (ssRNA)", "RNA": "GGGAGUUCUACAGUCCGACGAUCCUUUGUGUACAUUUUGUGUGAAAAGGAAAAAAAAAUAGGAAAGGCAUUAAGACGGCCGGAUUAUUUAUACUGUAUUUGGUAGAAGCGUGUUUCAGUCAAACUUUAACGAAAAAUAAGUUACAACAGAGGAUUGAGCAUCA"}, "B12": {"name": "chr5:106037793:106037794:+_ENSMUSG00000054720_ENSMUST00000067924|mus_mus|FALSE|FALSE (ssRNA)", "RNA": "B6 RNA with G77U, G78A, G81U, G82A"}, "B13": {"name": "chr14:57521665:57521666:+_ENSMUSG00000021945_ENSMUST00000022511|mus_mus|FALSE|FALSE (ssRNA)", "RNA": "GGGAGUUCUACAGUCCGACGAUCAACAACGUCAUCAUCAUCUUCUACUGAUGAGUUCUGAAACUUACUAGAUCUAGACACUAAAGGAUUAGGUGGGCCACUAAAUGAAUUUCCUACGUUCGUGAGACUAGUUGCCAUGGCUGUCAACAGAGGAUUGAGCAUCA"}, "B14": {"name": "chr4:76721835:76721836:+_ENSG00000138768_ENST00000264904|hu_mus|hu_hu_hu_mus_True|58_108 (ssRNA)", "RNA": "GGGAGUUCUACAGUCCGACGAUCGUUGGCUGGGGUUUUCUGAGACGCUCUGGAAUAUAACUCAUGUUUGCUAAUAAUCCUAGUUUCCUCUAUGAAAUUCUCUUUGCCAAUCCUCUUCUCUAUUAGUUGCUUUAGUUUCUCUUUCAACAGAGGAUUGAGCAUCA"}, "B15": {"name": "chr12:48362563:48362564:+_ENSG00000134291_ENST00000256686|hu_mus|FALSE|FALSE (ssRNA)", "RNA": "GGGAGUUCUACAGUCCGACGAUCUCCGUCAAGCCCUUCGAUAGACCCUUGCGGGGGAAACUGUAAUCACUUUGUAUGGGGAAGGAAAAGAAACGCCAAAAACUUUCCAAAAAGCGGGGGUGGGGUGAGGCGGGAGGGGGAGGUCAACAGAGGAUUGAGCAUCA"}, "B16": {"name": "chr14:76904430:76904431:+_ENSMUSG00000022010_ENSMUST00000022587|mus_mus|mus_mus_mus_hu_True|38_98 (ssRNA)", "RNA": "GGGAGUUCUACAGUCCGACGAUCUGCAGCCAAAAACAGAGAGAGGGAAAAAAAGAGGGAACACCAGCAGCCUUGUAUAAGCUAGAUAAAAUCUUCUAGCUGUCUGCAGCCCAGGGAGAAACAGAAAACGGCAGCCCUAAUUUACAACAGAGGAUUGAGCAUCA"}, "B17": {"name": "chr14:76904430:76904431:+_ENSMUSG00000022010_ENSMUST00000022587|mus_mus|mus_mus_mus_hu_True|48_98 (ssRNA)", "RNA": "B16 RNA with U91C, U93G, U94C, A97G, G101U, U104C"}, "B18": {"name": "chr14:76904430:76904431:+_ENSMUSG00000022010_ENSMUST00000022587|mus_mus|mus_mus_mus_hu_True|68_68 (ssRNA)", "RNA": "GGGAGUUCUACAGUCCGACGAUCUGCAGCCAAAAACACCCUCGUGGAAAAAAAGAGGGAACACCAGCAGCCUGGUUUAAGCUAGAUAAAAUCUUCUGGCUUUCCGCAGCCCAGGGAGAAACAGAAAACGGCAGCCCUAAUUUACAACAGAGGAUUGAGCAUCA"}, "B19": {"name": "chr14:76904430:76904431:+_ENSMUSG00000022010_ENSMUST00000022587|mus_mus|mus_mus_mus_hu_True|98_108 (ssRNA)", "RNA": "B16 RNA with A27U, C29G, C30A, C36A, A97G, G101U, U104C"}, "B20": {"name": "chr14:76904430:76904431:+_ENSMUSG00000022010_ENSMUST00000022587|mus_mus|mus_mus_mus_hu_True|88_98 (ssRNA)", "RNA": "B16 RNA with A47C, A48G, A49G, A50G, A52G, A53G, A97G, G101U, U104C"}, "B21": {"name": "chr14:76904430:76904431:+_ENSMUSG00000022010_ENSMUST00000022587|mus_mus|mus_mus_mus_hu_True|48_88 (ssRNA)", "RNA": "GGGAGUUCUACAGUCCGACGAUCUGCAGCCAAAAACACCCUCGUGGCGGGAGGGAGGGAACACCAGCAGCCUUGUAUAAGCUAGAUAAAACCGCCUGGCUUUCCGCAGCCCAGGGAGAAACAGAAAACGGCAGCCCUAAUUUACAACAGAGGAUUGAGCAUCA"}, "B22": {"name": "chr14:76904430:76904431:+_ENSMUSG00000022010_ENSMUST00000022587|mus_mus|mus_mus_mus_hu_True|98_98 (ssRNA)", "RNA": "B16 RNA with A97G, G101U, U104C"}}, "note": "Where a chain is given by its changes, count along the chain named. The full ranking holds about 24,000 sequences; the median of “enrichment r” is about 0.99, and the highest 2% start at about 3.7. The entries come from a sample that favours the highest values as a whole.", "data": [{"biological_target": "T1, UNK ZnF1-3 (human, UniProt Q9C0B0 31-174)", "T1 sequence": "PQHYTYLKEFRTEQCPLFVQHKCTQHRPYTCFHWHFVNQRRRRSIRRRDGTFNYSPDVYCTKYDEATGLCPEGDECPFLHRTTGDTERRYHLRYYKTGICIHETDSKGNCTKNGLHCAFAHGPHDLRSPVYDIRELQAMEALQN", "assay": "nsRBNS (natural sequence RNA bind-n-seq); RBNS binding buffer (assumed for nsRBNS): 25 mM Tris pH 7.5, 150 mM KCl, 3 mM MgCl2, 0.01% Triton X-100, 500 ug/ml BSA, 20 U/ml SUPERase-In, 4 C; UNK is unkempt and MSI1 is Musashi-1; names of the RNAs are library labels; protein concentration not given here; high values mean tight binding", "units": {"binding signal": "enrichment R"}, "values": [{"binder": "B1", "binding signal": 1.21}, {"binder": "B2", "binding signal": 1.13}, {"binder": "B3", "binding signal": 0.583}, {"binder": "B4", "binding signal": 1.01}, {"binder": "B5", "binding signal": 1.5}, {"binder": "B6", "binding signal": 5.1}, {"binder": "B7", "binding signal": 0.6}, {"binder": "B8", "binding signal": 1.34}, {"binder": "B9", "binding signal": 0.455}, {"binder": "B10", "binding signal": 1.85}, {"binder": "B11", "binding signal": 3.77}, {"binder": "B12", "binding signal": 4.57}, {"binder": "B13", "binding signal": 1.09}, {"binder": "B14", "binding signal": 0.387}, {"binder": "B15", "binding signal": 2.36}, {"binder": "B16", "binding signal": 4.97}, {"binder": "B17", "binding signal": 3.64}, {"binder": "B18", "binding signal": 2.29}, {"binder": "B19", "binding signal": 3.93}, {"binder": "B20", "binding signal": 3.29}, {"binder": "B21", "binding signal": 2.24}, {"binder": "B22", "binding signal": 4.46}]}]}
